# The campaign covered roughly 69,000 compounds. About 8,600 (12%) showed an effect of 50% or more. The sample holds strong results, similar compounds and a random draw of the others, so the mix is not that of the screen.
# System: Plasmodium berghei
# Assay: Screen against P. berghei liver stage (PbLuc), transformed with Luciferase, at 10uM
# Type: functional, HepG2
# Conditions: tested at 10 uM
row,Structure (SMILES),INHIBITION [%]
1,Cc1ccc(-c2c(C(=O)NC3CCN(C)CC3)csc2C)cc1,68.4
2,COc1cccc2c(=O)n(Cc3ccnc(C)c3)cnc12,17.5
3,O=C(NC1(c2nnn(CC3CC3)n2)CCCC1)c1ccccc1,42
4,Cc1cc(CNC(=O)N2CCN(c3ccc(Cl)cn3)CC2)c(C)o1,54.3
5,CCCSc1ncccc1C(=O)NCc1ccc(S(N)(=O)=O)cc1,-7.29
6,Cc1cc(C(=O)NCc2cnn(C)c2C)nc(N2CCCCCC2)n1,-7.53
7,c1cncc(COCc2nnc3n2CCN(Cc2ccco2)C3)c1,53.4
8,Cc1noc(C)c1CN1CCn2cc(CN3CCOCC3)nc2C1,-50
9,COc1ccccc1OC1CCN(C(=O)c2cccc(O)c2C)CC1,19.3
10,COc1c(C2CCCN2Cc2nc(-c3ccco3)no2)c(C)nn1C (configuration not stated),-21.8
11,CNC(=O)N(Cc1c(F)cccc1F)C1CCCC1,16.1
12,Cc1cccc(CN2CCc3[nH]nc(C(=O)N4CCNC(=O)C4)c3C2)n1,49.7
13,Cc1ccc2nc(C)cc(NCCNS(=O)(=O)c3cn(C)nc3C)c2c1,55.5
14,CC(C)=CCN1C(=O)[C@@H]2CC[C@H]1CN(c1ncccc1C(N)=O)C2,49.7
15,NCC1[C@H]2CN(Cc3ccccc3F)C[C@@H]12 (some centres not stated),45.7
16,CS(=O)(=O)Nc1ccn(Cc2cccc(F)c2)n1,49.1
17,CCN1N=C(C(=O)N2CCCC(c3noc(C)n3)C2)CCC1=O (configuration not stated),34.1
18,Cc1ccc(OCC2CCCN(C(=O)Cn3ccccc3=O)C2)cc1 (configuration not stated),18.5
19,CN(C)c1nc2cn(C3CCSCC3)c(=O)c-2c[nH]1,18.65
20,Cc1ccc2nc(C)cc(C(=O)N[C@H]3COC[C@@H]3N3CCOCC3)c2c1,66.5
21,Cc1cnc(C(=O)N2C[C@@H]3CC[C@H]2CN(Cc2cscn2)C3)[nH]1,42.1
22,O=C(CCC1CCN(C2CSCCSC2)CC1)NCC1CCCO1 (configuration not stated),34.9
23,CCOc1cc(C(=O)N(C)C)ccc1NC(=O)c1ccsc1,-23

row,Structure (SMILES),INHIBITION [%]
1,CCCn1cc(-c2ccnc(NC3CCCc4ccccc43)n2)c(C)n1 (configuration not stated),72.3
2,O=C(NCCc1nccs1)c1cn(CCN2CCNCC2)nn1,-45
3,Cc1cnn(CC2CCCCN2C(=O)c2c(C)noc2C)c1 (configuration not stated),11.4
4,CNc1cc(N2CCCC2CNCc2cnc(C)cn2)ncn1 (configuration not stated),7.7
5,Cc1occc1C(=O)N1CCC[C@]2(C[C@@H](OCc3ccncc3)CO2)C1,-9.67
6,COc1cccc(-c2nccc(C3CCCN3C)n2)c1 (configuration not stated),21.1
7,CCN(C(C)=O)C1CCN(c2nccc(CCC(F)(F)F)n2)C1 (configuration not stated),48.5
8,O=S(=O)(CCOc1ccc(F)cc1)Nc1cnn(CC(F)F)c1,-6.85
9,CCC(=O)Nc1cccc(OCC(=O)N2CC=CC2C(C)C)c1 (configuration not stated),-16.6
10,CN(C)[C@@H]1CN(C(=O)COc2cccc(F)c2)C[C@H]1O,54.5
11,CCN(C(=O)c1cccc2c1OCO2)c1ccc(Br)cn1,2.65
12,O=C(NCCn1nc(C2CCNC2)c2cccnc21)C1CCC1 (configuration not stated),13.5
13,Cc1ccccc1CNC(C)c1ccc(OCC(=O)NC2CC2)cc1 (configuration not stated),7.08
14,Cc1cnn(CC2CCCCN2C(=O)c2csc(C)n2)c1 (configuration not stated),23.5
15,COc1ccc(CN2CCc3c(nc(-c4ccccn4)[nH]c3=O)C2)cc1,-11.7
16,COc1cccc(OCC(=O)NCc2ccc3[nH]c(=O)[nH]c3c2)c1,12.6
17,COc1cccc(C2(CNC(C)c3nnc(C)o3)CCCC2)c1 (configuration not stated),3.03
18,Cc1cnn(CC2CN(CC(=O)NCc3ccco3)CCO2)c1 (configuration not stated),11.2
19,Cc1cnc(N2CC[C@@H]3OC(COCC(=O)N(C)C)CC[C@@H]32)nc1 (some centres not stated),14.1
20,Nc1ccc(CC2COc3ccccc3C2)cn1 (configuration not stated),56.3
21,CCN(Cc1cn(C)nc1-c1ccc2c(c1)OCCO2)CC1CCCO1 (configuration not stated),28.5
22,Oc1ccc(N(CCc2ccccc2)CCn2cncn2)cc1,44
23,Cc1ccccc1CNC(=O)C1CCN(Cc2nccn2C)CC1,-17

row,Structure (SMILES),INHIBITION [%]
1,Cn1c(=O)[nH]c(=O)c2c1nc1n2CC(c2ccc(Br)cc2)O1 (configuration not stated),1.985
2,CCN1CC(O)CN(C(=O)c2ccc(SC)cc2)CC1=O (configuration not stated),47.2
3,CCN(C)c1ncnc2c1CCN(C(=O)NCc1cccnc1)CC2,-75.9
4,COc1ccc(-c2nnc(SC(C)C(N)=O)[nH]2)c(OC)c1 (configuration not stated),18.3
5,CC1CCN(CCCNC(=O)c2ccc(N(C)S(C)(=O)=O)cc2Cl)CC1,79.2
6,CC(C)N(C)Cc1nnc2n1CCN(S(=O)(=O)C1CC1)CC2,29
7,CN(Cc1ccc(Cl)s1)C(=O)Nc1ccc(N(C)C)nc1,58.8
8,CCc1noc(C2CCCCN2C(=O)c2cccs2)n1 (configuration not stated),9.32
9,FC(F)(F)CCc1ccnc(N2CCN(Cc3ccccn3)CC2)n1,25.5
10,CS(=O)(=O)N1CCOCC2(CN(Cc3ccco3)CCO2)C1 (configuration not stated),3.47
11,CN1CCCN(C(=O)NCc2cccnc2-n2cccn2)CC1,52.3
12,COc1ccc(C2=CCN(C(=O)CN(C)CC(N)=O)CC2)cc1,10.8
13,NS(=O)(=O)c1ccc(NCc2ccccc2F)cc1C(F)(F)F,82.3
14,O=C(NCC(F)F)c1cnc(C2CCCN2)cn1 (configuration not stated),61.05
15,c1c(CN2CCCC2)nc2n1CCNC2,33.4
16,CNC(=O)c1cc2c(nc1N(C)C)CCN(S(=O)(=O)C1CC1)CC2,9.3
17,COc1cc(CNCc2c(C(C)C)nn(C)c2N(C)C)ccn1,33.3
18,CCc1cc(-c2nccn2-c2ccccc2CN2CCOCC2)on1,-4.51
19,CC(C)Cc1noc(CN2CCCN(C(=O)c3ccccc3Cl)CC2)n1,37.2
20,Cn1c(C2CC2)nc2c1CCN(CC(=O)NC1CCCCNC1=O)C2 (configuration not stated),52
21,COc1ccc(OCCNc2cccc(C(=O)N3CCOCC3)c2)cc1,-12.5

# Source: ChEMBL document CHEMBL4513216, “Probing the Open Global Health Chemical Diversity Library for Multistage-Active Starting Points for Next-Generation Antimalarials” (ACS Infect Dis, 2020)
